This is a sample that favours compounds with a hit; in the whole collection about 5.6% have one here.
PfGluPho inh – PfG6PD enzyme inhibitors, primary screen, biochemical, fluorescence intensity, uHTS | glucose-6-phosphate dehydrogenase-6-phosphogluconolactonase (Plasmodium falciparum 3D7) | PfGluPho enzyme, NADPH resazurin-diaphorase fluorescence | inhibition, % at 20 µM | 350,000 compounds, 0.78% hits;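 active means inhibition reaching at least a set limit at 20 µM in the primary screen, cut at about 59% in these data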
Cardio protect – cardioprotection against H2O2-induced cell death, primary screen, uHTS, H9c2 cells, ATPLite luminescence; H9c2 cardiomyocytes, H2O2 injury protection, 2 h; protection from H2O2 cell death, % at 20 µM; 360,000 compounds, 0.63% hits;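 active means compounds giving at least 50% protection of heart cells from peroxide-induced death in the single-dose screen, raw or plate-pattern-corrected value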
PHOSPHO1 block – PubChem AID 1565; recombinant PHOSPHO1, absorbance phosphatase assay; 290,000 compounds, 1.1% hits; inhibition, % at 13.3 µM; in the data active means inhibition above about 60%
Target sequence (Q8TCT1 whole entry, looked up): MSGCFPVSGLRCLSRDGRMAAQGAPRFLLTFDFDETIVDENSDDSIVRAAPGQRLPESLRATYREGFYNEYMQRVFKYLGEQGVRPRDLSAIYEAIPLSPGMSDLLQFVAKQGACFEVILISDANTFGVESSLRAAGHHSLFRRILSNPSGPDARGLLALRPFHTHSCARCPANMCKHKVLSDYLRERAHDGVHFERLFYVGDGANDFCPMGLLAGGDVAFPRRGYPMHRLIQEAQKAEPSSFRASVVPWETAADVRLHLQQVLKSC
PfM18AAP inh – PfM18AAP inhibitors, malaria aminopeptidase, primary screen, biochemical, QFRET, recombinant enzyme; H-Glu-NHMec fluorogenic cleavage; inhibition, % at 7.35 µM; 290,000 compounds, 1.2% hits; AID 1822, 2009;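 active means inhibition above the campaign mean inhibition over all tested compounds plus 3 SD, cut at about 28% in these data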
ALR inh – inhibitors of human ALR sulfhydryl oxidase, primary screen, biochemical, H2O2 detection, HRP-luminol luminescence, single point. inhibition, % (test concentration not listed). 290,000 compounds, 3.8% hits. FAD-linked sulfhydryl oxidase ALR (Homo sapiens), P55789. purified ALR, DTT oxidation. AID 485317, 2010;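 active means mean replicate inhibition above about 79%, with every replicate also reaching it, limit read from the data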
Target sequence (P55789 whole entry, looked up): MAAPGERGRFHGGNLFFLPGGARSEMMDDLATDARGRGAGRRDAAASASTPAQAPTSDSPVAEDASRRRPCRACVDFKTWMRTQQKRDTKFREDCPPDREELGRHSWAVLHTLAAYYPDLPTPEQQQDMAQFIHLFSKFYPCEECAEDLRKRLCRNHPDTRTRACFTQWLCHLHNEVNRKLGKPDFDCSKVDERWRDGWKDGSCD
Of the large screens only hits and unclear results are named; the others gave an inactive call.

CCN(CCO)c1nc(SC)nc2c1sc1nc(-c3ccco3)c3c(c12)CCC3	ALR inh 97
Cc1nc2c(s1)sc1ccccc12	none
COc1c(Cl)cc(-c2noc(C)c2C(=O)NC(C)C)cc1Cl	ALR inh 93
O=C(Nc1ccc2ccccc2c1)c1ccc2[nH]c(=O)c(=O)[nH]c2c1	none (no result: ALR inh)
O=c1c(/C=N/OCc2ccc(Cl)cc2Cl)c[nH]n1-c1cccc(Cl)n1	ALR inh 98
CCN(CCCNC(=O)C1CCC(=O)N1C(C)C)c1cccc(C)c1 (configuration not stated)	ALR inh 99
COc1ccc(S(=O)(=O)N2CCCCCC2)cc1C(=O)N1CCN(c2ccccc2O)CC1	none (no result: PHOSPHO1 block, PfM18AAP inh)
CCOc1cc(/C=N/NC(=O)CCn2nc(C)cc2C)ccc1O	ALR inh 99
N#C/C(=N/Nc1ccc([N+](=O)[O-])cc1)C(=N)N1CCCCC1	none (no result: ALR inh)
CC(=O)c1cccc(NC(=O)CSc2ccc(-c3ccccn3)nn2)c1	none
O=C(Cn1c(=O)oc2cc(S(=O)(=O)N3CCc4ccccc43)ccc21)NC1CCCC1	ALR inh 96
CCn1nc(C(=O)NNC(=O)COc2ccc(OC)cc2)c2ccccc2c1=O	none
CCCN(CCC)S(=O)(=O)c1ccc(C(=O)Nc2nnc(-c3cc(OC)cc(OC)c3)o2)cc1	Cardio protect 54
CCOC(=O)Cn1c(=NC(=O)C2COc3ccccc3O2)sc2cc(S(N)(=O)=O)ccc21 (configuration not stated)	none
Cn1cc(SCC(=O)N2CCOCC2)c2ccccc21	none (no result: ALR inh)
O=C(NNC(=O)c1ccc(Br)s1)NC1CCCCC1	PfM18AAP inh 28
S=C(Nc1ccc(N2CCOCC2)cc1)Nc1ccc2snnc2c1	PfM18AAP inh 30, ALR inh 95
Cn1c(SCC(=O)NCCN2C(=O)CSC2=O)nnc1-c1ccccc1	none
O=C(Nc1ccc(Nc2ccccc2)cc1)c1ccc(Cl)cc1	none (no result: PHOSPHO1 block, PfM18AAP inh)
COc1ccc(-c2oc3ncnc(NCCN4CCOCC4)c3c2-c2ccc(OC)cc2)cc1	Cardio protect 75
Brc1ccc(-c2ccc(/C=N/Nc3nc(N4CCOCC4)nc(N4CCOCC4)n3)o2)cc1	Cardio protect 95 (no result: ALR inh)
CN1C(C(=O)NCc2cccc(Br)c2)CC2Cn3c(nc4ccccc43)C21 (configuration not stated)	none (no result: PfM18AAP inh, ALR inh)
Cc1cc(SC2CCOC2=O)nc2ccccc12 (configuration not stated)	none
COc1cccc(/C=C/C(=O)OCC(=O)c2c(N)n(C)c(=O)n(C)c2=O)c1	none (no result: PHOSPHO1 block, PfM18AAP inh)
COC(=O)CSc1nc2ccccc2o1	none
Cc1cccc(S(=O)(=O)C(C#N)c2nc3ccccc3nc2N2CC(C)OC(C)C2)c1 (configuration not stated)	none
CCCCc1c(O)nc(SCC(=O)c2ccccc2)n(-c2ccccc2OC)c1=O	ALR inh 99
Cc1ccc(-n2c(C)cc(/C=N/Nc3ccc([N+](=O)[O-])cn3)c2C)cc1	PHOSPHO1 block 101.1
CC1(C)CC(=O)C(C(N)=NC(=O)c2ccc([N+](=O)[O-])cc2)=C(O)C1	ALR inh 89
Sc1ccccc1N=Cc1cccs1	none (no result: PHOSPHO1 block, PfM18AAP inh, ALR inh)
CCOC(=O)c1ccc(NC(=O)CSc2nnc(CNC(=O)c3c(F)cccc3Cl)o2)cc1	ALR inh 99
Nc1cccc(-c2cn3cc(C(F)(F)F)cc(Cl)c3n2)c1	ALR inh 99
Cn1c(=O)c2[nH]c(N=Nc3ccc(N)cc3N)nc2n(C)c1=O	ALR inh 86
COc1ccc(C(=O)CSc2nccn2C)cc1	ALR inh 99
Cc1cccc(C(=O)NCC(=O)N(C)Cc2nc3ccccc3c(=O)[nH]2)c1	none (no result: PHOSPHO1 block, PfM18AAP inh)
CCOc1ccc(NC(=O)c2ccc3c(SCC(=O)O)c4c(nc3c2)CCCC4)cc1	none
CCCCOC(=O)Cn1c(=N)n(CCN2CCOCC2)c2ccccc21	none (no result: PHOSPHO1 block)
COc1ccc(OC)c(Nc2cc(C)c3ccccc3n2)c1	none (no result: PHOSPHO1 block)
CNCc1ccccc1Sc1cccc(O)c1	none
CC(OC(=O)Cc1n[nH]c(=O)c2ccccc12)C(=O)Nc1ccc(F)cc1Cl (configuration not stated)	Cardio protect 69 (no result: PHOSPHO1 block, PfM18AAP inh)
C/C(C/C(C)=C1/SC(=S)NC1=O)=C1\SC(=S)NC1=O	PfM18AAP inh 29.5 (no result: ALR inh)
CCOC(=O)c1c(-c2ccc(C)o2)csc1N	PHOSPHO1 block 69
Cc1ccccc1OCC(=O)NNC(=O)Cn1[nH]c(=O)c2ccccc2c1=O	Cardio protect 53 (no result: PHOSPHO1 block, PfM18AAP inh, ALR inh)

Source: PubChem BioAssay
